We go through 104 compounds from ChEMBL document CHEMBL4513216, “Probing the Open Global Health Chemical Diversity Library for Multistage-Active Starting Points for Next-Generation Antimalarials” (ACS Infect Dis, 2020).

The whole screen tested about 69,000 compounds, of which about 8,600 (12%) showed an effect of 50% or more. The sample as a whole holds a higher share of strong results than the screen did.

For this assay, the system named is Plasmodium berghei. Put plainly: Screen against P. berghei liver stage (PbLuc), transformed with Luciferase, at 10uM. Format: functional, HepG2. The note with it: tested at 10 uM.
As to `CN1CCC2(Cc3ccccc3CN(C(=O)CCN)C2)C1` (centres undefined), the INHIBITION was 40%. Take `CSc1nccc(N2CCC3(CCCN(CC4CC4)C3)C2)n1` (centres undefined): the INHIBITION is -21.9%. Turning to `COCC(=O)N1C[C@@H](O)[C@H](N2CCN(c3ccccc3)CC2)C1`, the INHIBITION is recorded as 12.39%. As for `CN(C)c1cccc(C2CCCN2S(=O)(=O)c2cn(C)cn2)n1` (centres undefined), the figure is -52.6%. The figure for `Cc1csc(C2CCCN(C(=O)c3cccc4c3OCO4)C2)n1` (centres undefined) is 27.6%. The figure for `CCN(CC)S(=O)(=O)NCCc1cc(C)ccc1OC` is -12.9%; for `COc1ccc(N2CCC(NC(=O)c3sccc3C)CC2)cc1` it is 45%; for `CCOc1ccc2nc(CN3CCC(CN)C3)ccc2c1` (centres undefined) it is 57.5%. Regarding `Cn1cc(CN2CCCC23CCN(Cc2nccn2C)CC3)cn1`, the INHIBITION was 8.67%. On to `CCCN(CCO)C(=O)C1CCC(=O)N(CCc2ccc(Cl)cc2)C1` (centres undefined), for which the INHIBITION is reported as -39.9%.

With `N#Cc1c[nH]nc1NCc1ccc2c(c1)OCO2`, the INHIBITION is -5.51%. As for `CCN(CC)S(=O)(=O)c1ccc(CNC(=O)N2CCC(C#N)CC2)cc1`, the figure is 45.7%. The figure for `CC(C)N(CCO)C(=O)C1CCC(=O)N(CCc2cccc(F)c2)C1` (centres undefined) is 56.6%; for `COCc1cc(CN(C)C(=O)c2c[nH]nc2-c2cccc(F)c2)n[nH]1` it is -11.2%.

As to `Cc1nn(C)c2c(NCc3ccccn3)ncnc12`, the INHIBITION was 42.1%. In the case of `CS(=O)(=O)NC1CC2(CCN(CCF)CC2)Oc2ccccc21` (centres undefined), the INHIBITION is listed as 12.5%. In the case of `CN(Cc1cnn(C)c1)C(=O)c1ccc(Cl)c(N2CCNC2=O)c1`, the INHIBITION was 18.4%. As for `Nc1ncc(-c2ccc(F)cc2)c(C2CCCNC2)n1` (centres undefined), the figure is 28.3%. Take `CN(C)C(=O)N1CCN(Cc2cnn(C)c2)CC2(CNC(=O)C2)C1` (centres undefined): the INHIBITION stood at 17.6%. As for `CNC(=O)COc1c(F)cc(Br)cc1C(C)=O`, the figure is 9.04%; as for `COCc1ccccc1CNC(=O)CN1CCC2(CCOC2)C1` (centres undefined), 68.4%. The figure for `CCC(CN1CCOCC1)NC(=O)Cc1c(C)[nH]c2cc(C)cc(C)c12` (centres undefined) is 6.32%.

Regarding `CC(=O)N1CCCC1c1csc(Nc2cnccn2)n1` (centres undefined), the INHIBITION stood at 13.5%. As for `Cc1cc2ccncc2n1CC1(O)CCN(C(=O)c2cccnc2)CC1`, the figure is 9.98%; as for `CC(C)CN1CC(c2nc(-c3ccsc3)c[nH]2)CC1=O` (centres undefined), 53.3%. The figure for `Cc1cc(N2CCN(CC(=O)N(C)C)CC2)nc(-c2ccncc2)n1` is 4.74%. As for `O=C(c1cnn(-c2ccccc2F)c1)N1CCN(CCO)CC1`, the figure is -10.3%; as for `O=C(NCc1cccc(F)c1)Nc1ccn(CCN2CCOCC2)n1`, 40.5%; as for `CN1CC2(CCCN(Cc3nnc(-c4cccc(F)c4)o3)C2)OC1=O` (centres undefined), 19.4%.

As to `CCc1nc(CCNC(=O)C2CC2)sc1C`, the INHIBITION is on record as 2.69%. Take `CCN1C[C@@H]2[C@@H](OC)CCN(C(=O)Cc3ccsc3)[C@@H]2C1`: the INHIBITION is recorded as 11.2%.

`COc1cccc(CNCc2cccnc2-n2cccn2)c1OC`: the INHIBITION is 16.2%. As for `Cc1noc(C)c1CN(C)C(=O)CCn1c(=O)n(C)c2ccccc21`, the figure is -6.61%. As for `O=C(c1ccoc1)N1CC[C@H]2C[C@@H](c3nnc(C4CC4)o3)O[C@@H]2C1`, the figure is 35.8%. The figure for `CC(C)N(C(=O)CCc1cccc(F)c1)C1CCOCC1` is -6.34%; for `CCc1nc(CCNC(=O)C2CCOC2)sc1C` (centres undefined) it is 56.8%. Consider `CC1CCN(CCNC(=O)c2scnc2Cl)CC1`, for which the INHIBITION is on record as 40.2%.

As to `Cc1nc(C)n(CC2CCCN(Cc3nnc(C4CC4)o3)C2)n1` (centres undefined), the INHIBITION is recorded as 2.05%. Take `CCC(C)S(=O)(=O)N1CCc2nc(C3CCNCC3)ncc2C1` (centres undefined): the INHIBITION turned out to be 57.5%.

`O=C(c1ccc(F)cc1)N1C[C@H]2CCC[C@@]2(COCc2ccncc2)C1`: the INHIBITION was 16.8%.

For the compound `Cc1cc(CNS(C)(=O)=O)ccc1N(C)C`, the INHIBITION worked out at 25.5%. The figure for `N#Cc1ccccc1CN(CC(N)=O)C1CCCC1` is 20.9%; for `CCCN1CCN(C(=O)c2cnccn2)[C@H]2CS(=O)(=O)C[C@H]21` it is 51.8%. As to `CCOC(=O)C1CCN(c2cc(C(=O)N3CCOCC3)nc(C)n2)CC1`, the INHIBITION was determined as 62.9%.

Regarding `Cc1nn(C)cc1CN1C[C@H]2CC[C@@H](C1)N(Cc1c(C)noc1C)C2=O`, the INHIBITION was -4.4%.

As to `CC(C)c1nccn1C1CCCN(C(=O)c2ccc3c(c2)COC3)C1` (centres undefined), the INHIBITION is -49.5%.

Turning to `CCO[C@@H]1CCN(C(=O)c2cnc(C)cn2)[C@@H]1Cc1cnn(C)c1`, the INHIBITION was determined as 53.2%. Regarding `Cn1cc(C(=O)N2CCC(c3cc(CCO)n(C)n3)C2)cn1` (centres undefined), the INHIBITION came to 0.696%. The figure for `NC(=O)C1CCN(C(=O)CCn2ccc3ccc(Br)cc32)CC1` is 10.6%; for `C[C@@H]1CN(C(=O)c2ccsc2)C[C@]12CCN(c1ccsc1)C2=O` it is 35.3%; for `CC(C)c1noc(CCCC(=O)NC(C)c2nnc3n2CCC3)n1` (centres undefined) it is 50.2%. As to `Cn1c2ncccc2c(=O)n1CC(=O)NCCC1=CCCCC1`, the INHIBITION came to 66.8%. As for `Cc1cccc(C(=O)N2CCCC(c3noc(C)n3)C2)n1` (centres undefined), the figure is 4.71%; as for `COc1cc(CNC(=O)c2cc(S(C)(=O)=O)ccc2C)ccn1`, 1.51%; as for `CC(C)c1ccc(S(=O)(=O)NC2(CC(N)=O)CCC2)cc1`, 37.7%. `Cc1cc2n(n1)CCN(c1nc(N)nc3c1CCNCC3)C2`: the INHIBITION was 12.1%. As for `O=C(C[C@@H]1COC[C@H]2CN(CC3CC3)C[C@@H]12)NCc1cccnc1`, the figure is 53.4%; as for `CC(=O)N1CCCCC[C@@H]2[C@@H]1[C@H](c1cccc(F)c1)CN2CCC(N)=O`, 32.95%; as for `O=C(c1ncccn1)N1C[C@H]2CCC[C@@]2(COCc2ccncc2)C1`, -15.8%. The figure for `Cc1cnn(CC(=O)N2CCCN(c3nc(C)cs3)CC2)c1` is 35.9%; for `Cc1ccc(CNC2CCc3[nH]c(=O)ccc3C2)cc1C` (centres undefined) it is 40.1%; for `CN(C)CC1CN(Cc2coc(-c3ccccc3)n2)CCO1` (centres undefined) it is -3.2%.

Turning to `COCCCNC1N=C(n2nc(C)cc2C)Nc2sc3c(c21)CCCC3` (centres undefined), the INHIBITION is given as 88.8%. With `CS(=O)(=O)N1CCOCC2(CCN(C(=O)c3ccncc3)CC2)C1`, the INHIBITION turned out to be 19.5%. As for `Cn1c(N2CC[C@H](O)C2)nc2cc(C(N)=O)ccc21`, the figure is 14.3%. As for `CN1CCCCCC1C(=O)N1CCN(c2ccccc2C#N)CC1` (centres undefined), the figure is 62.4%; as for `COCC1(NC(=O)C(c2ccc(F)cc2)N(C)C)CCCC1` (centres undefined), 21.1%; as for `CCN1CC(COC(=O)c2ccc(Br)cc2F)CC1=O` (centres undefined), 0.0459%.

With `CC[C@@H](Cn1ncc2ccccc2c1=O)NC(=O)c1cnc(C)cn1`, the INHIBITION was -20.6%. The figure for `O=C(c1ccc(-n2cnnc2)nc1)N1CCCC(O)(CO)CC1` (centres undefined) is 8.38%. As for `Cc1cccc(COc2ccc(NC(=O)C(C)NC(N)=O)c(C)c2)c1` (centres undefined), the INHIBITION was found to be 61.3%.

On to `O=C(C1=CCCC1)N1CC[C@]2(C[C@H](OCc3cccnc3)CO2)C1`, for which the INHIBITION amounted to 16.9%.

With `CC(=O)N1CCN(CCNS(=O)(=O)c2cc(F)ccc2C)CC1`, the INHIBITION is on record as 17.1%. As to `CC(C)(C#N)c1ccccc1CN1CCC(N2CCCC2=O)CC1`, the INHIBITION turned out to be 57.7%. Turning to `CS(=O)(=O)Nc1cnn(Cc2cccc(Cl)c2)c1`, the INHIBITION is recorded as 29.1%. As for `COc1c(C)cnc(CN2CCC(N(C)S(C)(=O)=O)CC2)c1C`, the figure is -21.9%; as for `O=C1CC(c2ccncc2)C2(CCN(C(=O)c3cccs3)CC2)N1` (centres undefined), 73%.

With `COc1ncc(C2(O)CCN(Cc3ccccc3O)CC2)c(OC)n1`, the INHIBITION stood at 65.5%.

Turning to `CCN(CCn1cccn1)Cc1nc(-c2cc(F)ccc2F)oc1C`, the INHIBITION is 26.1%. The figure for `CCc1onc(C)c1C(=O)N1CCN(c2ncc3c(n2)CCOC3)CC1` is 17.05%; for `O=C1NC2(CCN(C(=O)c3ccc(Cl)cc3)CC2)CC1c1ccccc1` (centres undefined) it is 14%; for `Cc1cc2cc(CNC3CCN(CC4CCOC4)CC3)oc2cc1C` (centres undefined) it is 48.5%.

`Cc1cccc2c(CCNC(=O)[C@H](N)c3ccccc3)c[nH]c12`: the INHIBITION stood at 61.1%. The figure for `O=C(NCC1CC1)[C@H]1CC[C@@H]2[C@@H](CCN2Cc2ccoc2)O1` is 26.8%. Consider `CC(CN1CCOCC1)NC(=O)N(C)Cc1ccc(Cl)s1` (centres undefined), for which the INHIBITION is -12.6%. The figure for `Cc1n[nH]c(C2CN(C(=O)c3cc(C4CC4)on3)CCO2)n1` (centres undefined) is 49.2%; for `CCc1[nH]c2c(CNc3cnccn3)cc(F)cc2c1C` it is 56.3%.

Turning to `Cc1cccc(CN2CCC(c3csc4nccn34)CC2)n1`, the INHIBITION is recorded as 15.55%. `O=C(NC1CCCCC1)N1CCn2c(nnc2C2CCCN2)C1` (centres undefined): the INHIBITION was 44.1%.

In the case of `O=C(c1cc(C2CC2)on1)N1C[C@H]2CC[C@](O)(c3ccc(F)cc3)[C@H]2C1`, the INHIBITION was found to be 1.75%.

In the case of `O=C(NCCc1cnccn1)c1ccc(S(=O)(=O)NC2CCC2)cc1`, the INHIBITION was 40.3%. On to `O=c1cc(N2CCOCC2)cnn1CCc1ccc(F)cc1`, for which the INHIBITION came to -0.529%.

For `Cc1ccccc1C(=O)Nc1cnn(CCN2CCOCC2)c1`, the INHIBITION is given as -21.3%. Turning to `O=C(NCCCn1ccnc1)N1CCN(c2cccs2)CC1`, the INHIBITION was 12.2%. The figure for `COCc1nc(CNc2cccc(-c3csc(C)n3)c2)cs1` is 18.9%; for `CCNc1cc2c(nn1)CCN(C(=O)c1ccc(C(N)=O)cc1)C2` it is 41.65%; for `CN1CCN(Cc2c(-c3ccco3)[nH]c3ncccc23)CC1` it is -0.371%. As for `CC(C)N(C)C[C@H]1OC[C@@H]2CCN(Cc3cccc(C#N)c3)C[C@@H]21`, the figure is 23.3%; as for `O=C(CO[C@@H]1CC[C@H]2[C@H]1OCCN2Cc1ccccn1)N1CCCC1`, 54.1%; as for `CC(O)c1cccc(N2CCC3(CCC(=O)N(C4CCCC4)C3)CC2)n1` (centres undefined), -9.31%.

On to `CCOCC(=O)N1C[C@@H](O)[C@H](N2CCN(c3ccccc3)CC2)C1`, for which the INHIBITION is recorded as -3.25%.

In the case of `CN(C(=O)CCN1CCCC1=O)c1cc(C#N)c2ccccc2n1`, the INHIBITION is recorded as 31.2%. The figure for `c1cnnc(N2CCCC(NCc3cccc4c3OCCO4)C2)c1` (centres undefined) is -12.2%. The figure for `CCN1CC2(CCN(CCOCCO)CC2)CC(c2ccccc2)C1=O` (centres undefined) is 7.84%.
